High-throughput results: PubChem, National Center for Advancing Translational Sciences (NCATS)
A549 tox – kills or reduces viability of A549 cells in Nrf2 counter-screen. A549 ARE-Fluc cells, CellTiter-Fluor viability, 18-24 h. AID 504648. Potency, µM (top dose mostly 46 µM), for inactives: top-dose activity change, negative = cytotoxicity, usual class: inhibitors. 390,000 tested, 0.16% active; also: % is scaled to controls: 0 for no effect and ±100 for the full control effect
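A549 ARE_Fluc cells in 5% FBS OPTI-MEM were exposed to compounds in concentration-response for 18-24 h at 37 deg C. Viability was read by CellTiter-Fluor fluorescence (Ex 405/Em 525) after 30 min, before the luciferase read.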
Nrf2 inh – inhibitors of Nrf2 signaling. A549 ARE-Fluc reporter, luciferase luminescence, 18-24 h. Potency, µM (top dose mostly 46 µM), without a hit: top-dose activity change, negative = inhibition, actives largely listed as inhibitors. 360,000 tested, 2.1% active. AID 504444; also: % is scaled to controls: 0 for no effect and ±100 for the full control effect; nearly all actives have a fitted effect of over 60% in size
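Nrf2 activity is the BugLite luminescence, read 15 min after reagent at room temperature, following CellTiter-Fluor cytotoxicity readout (30 min, 37C). Compound titrations were applied for 18-24 h to 5000 A549 ARE_Fluc cells/well in 5% FBS OPTI-MEM.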
IDH1 R132H inh – human IDH1 R132H inhibition. IDH1-R132H enzyme, NADPH consumption, diaphorase/resazurin fluorescence. Potency, µM (top dose mostly 76.6 µM), for inactives: top-dose activity change, negative = inhibition, most hits filed as inhibitors. 390,000 tested, 0.093% active. AID 602179; also: % is scaled to controls: 0 for no effect and ±100 for the full control effect; nearly all actives have a fitted effect of over 65% in size
Target sequence (O75874 whole entry R132H, stated change not applied): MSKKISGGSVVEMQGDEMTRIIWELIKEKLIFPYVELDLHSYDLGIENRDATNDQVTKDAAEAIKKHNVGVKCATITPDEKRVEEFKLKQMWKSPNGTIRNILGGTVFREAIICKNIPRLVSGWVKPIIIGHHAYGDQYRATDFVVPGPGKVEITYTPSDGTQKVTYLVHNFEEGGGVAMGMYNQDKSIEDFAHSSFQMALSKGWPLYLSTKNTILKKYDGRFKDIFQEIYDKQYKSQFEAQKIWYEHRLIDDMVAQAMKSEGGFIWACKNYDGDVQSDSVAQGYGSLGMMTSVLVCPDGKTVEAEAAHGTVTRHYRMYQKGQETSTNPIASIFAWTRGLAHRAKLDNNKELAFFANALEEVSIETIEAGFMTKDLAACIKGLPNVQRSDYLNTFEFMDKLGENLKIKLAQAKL
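IDH1-R132H (0.5 ug/mL) preincubated 30 min with compound, then NADPH (0.016 mM) and alpha-KG (2 mM) added; 80 min at RT, pH 7.5. Remaining NADPH coupled via diaphorase/resazurin to fluorescence (540/590 nm); concentration-response curves normalized to no-enzyme control.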
Nrf2 ARE act – activators of Nrf2 (ARE) signaling | AREc32 ARE-luciferase reporter (MCF7-derived line), luminescence, 24 h | Potency, µM (top dose mostly 46.1 µM), for the others: top-dose activation, most hits filed as activators | 410,000 tested, 0.31% active; also: % of control where 0% means no effect; nearly all actives have a fitted effect of over 65% in size
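AREc32_Fluc, 1000 cells/well, OPTI-MEM + 5% FBS, o/n 37 deg C 5% CO2; 23 nL cpd by pin tool, 24 hr; Steady-Glo 30 min RT, luminescence.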
ELG1 DNA repair – inhibitors of ELG1-dependent DNA repair in HEK293T cells. 330,000 tested, 2.3% active. HEK293T ELG1-luciferase reporter, luminescence, 16 h; DNA damage induced by 5-fluorouridine. Potency, µM (titrated, usually from 46.1 µM), for the others: at the top dose activity change, negative = inhibition, most hits filed as inhibitors. AID 504467; also: % is scaled to controls: 0 for no effect and ±100 for the full control effect; nearly all actives have a fitted effect of over 55% in size
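In this reporter screen, reduction of luminescence relative to DMSO vehicle indicated activity. Compounds and 5-fluorouridine were added together to 2,000 cells per well, incubated for 16 hr at 37 °C, then developed with ONE-Glo.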
The depositor's hits bear a star; u = inconclusive; x = not tested or not shown; [ ] = another dose, or the depositor's remark. An excerpt weighted towards active compounds, which were near 3.8% of everything screened. Calls follow the shape of the dose curve; as a rule, active = well fitted curve in the direction sought with a large enough effect; inconclusive = small, poorly fitted or top-dose-only effect, or another doubt; inactive = no such curve, though single readings can be large; an effect the other way counts as inactive or inconclusive. Potency is read from the fitted curve at half-maximal effect.

SMILES	A549 tox	Nrf2 inh	IDH1 R132H inh	Nrf2 ARE act	ELG1 DNA repair
COc1ccc(-n2nc(C(=O)O)c3csc(N)c3c2=O)cc1	-11.7%	4.1%	x	x	x
Cn1cc([C@@H]2C[C@H]3CN(Cc4cccc(Cl)c4)C(=O)[C@]34CCCN24)c(-c2ccccc2)n1	u	20.6µM*	-4.2%	-0.7%	u
COc1ccc(CCNc2ccc(N3C(=O)CC(C)C3=O)cc2[N+](=O)[O-])cc1OC (stereo not given)	-29.8%	14.6µM*	2.3%	2.5%	3.66µM*
CCOC(=O)c1[nH]c2cc(OC)c(OC)cc2c1NC(=O)C(C)N1CCN(Cc2ccccc2)CC1 (stereo not given)	-5.6%	-2.7%	9.0%	0.5%	9.2µM*
O=c1c2ccccc2nc(/C=C/c2ccc(O)cc2)n1CCc1ccccc1	-14.0%	u	-7.7%	9.8%	23.1µM*
CC(=O)c1c(C)[nH]c(C(=O)Nc2nc(-c3ccc(-c4ccccc4)cc3)cs2)c1C	u	23.1µM*	-1.9%	0.5%	20.6µM*
Cc1ccnc(S(=O)(=O)Cc2ccc([N+](=O)[O-])cc2)n1	-7.1%	u	10.8%	12.6µM*	-1.8%
CC(C)(C)C(=O)NCCc1nc2ccccc2n1CCCCOc1ccc(Cl)cc1	u	u	1.6%	-0.1%	x
Cc1ccc(Nc2nc(Nc3ccc(C)cc3)nc(SC3=NCCS3)n2)cc1	-22.1%	u	-2.1%	0.4%	u
Cc1c(N/N=C(\C#N)C(=O)c2ccccc2)c(=O)n(-c2ccccc2)n1C	20.6µM*	u	11.1%	-1.2%	u
COc1ccc(N(C)S(=O)(=O)c2cccc(C(=O)OCC(=O)c3c(N)n(C)c(=O)n(C)c3=O)c2)cc1	-11.5%	20.6µM*	4.7%	0.2%	18.3µM*
O=[S+]([O-])(NC[C@H]1CCC[C@H](CN[S+](=O)([O-])c2c(F)cccc2F)C1)c1ccc2c(c1)OCCO2	-11.8%	-15.1%	x	x	x
COc1ccc(CNC(=O)c2sc3nc4n(c(=O)c3c2C)CCCCC4)cc1	10.8%	0.0%	-8.1%	0.0%	x
CCN1C=CC(=C2C(=O)c3ccccc3C2=O)C=C1	-1.8%	1.64µM*	0.9%	-2.7%	u
COc1ccccc1N(CC(=O)Nc1cc(C)cc(C)c1)S(C)(=O)=O	-5.2%	0.9%	9.7%	0.0%	x
O=C(CNc1cc(S(=O)(=O)N2CCOCC2)ccc1NCC1CCCO1)Nc1cccc(F)c1 (stereo not given)	1.8%	-0.6%	0.0%	0.3%	u
COC(=O)c1ccc(C(=O)OC)c(NC(=O)COC(=O)c2ccc(OC)c(OC)c2OC)c1	0.4%	-10.2%	-8.2%	0.0%	5.8µM*
CC(C)Cn1c2c(c(O)c(C(=O)Nc3nccs3)c1=O)CCCC2	-11.3%	20.6µM*	1.3%	0.0%	u
CC1(C)Cc2c(C#N)c(SCC(=O)c3ccccc3)nc(N3CCOCC3)c2CS1	-18.1%	16.4µM*	0.2%	-0.4%	u
[N-]=[N+]=CC(=O)CNC(=O)[C@@H](Cc1ccccc1)N1C(=O)c2ccccc2C1=O	13µM*	x	6.6%	-0.3%	-0.8%
COC(=O)c1sccc1NC(=O)COc1ccccc1Cl	2.7%	u	-2.6%	12.6µM*	u
CCOC(=O)N1CC=C2C(C#N)=C(N)C(C#N)(C#N)[C@H](c3ccsc3)[C@H]2C1	-16.5%	x	41.4µM*	u	-25.1%
CCOC(=O)C1CCCN(C(=O)c2ccc3c(c2)sc2nc(-c4ccc(C)cc4C)cn23)C1 (stereo not given)	-1.6%	6.3%	9.4%	0.6%	x
Cc1cc2c(cc(C(=O)OC(C(=O)NC3CCCCC3)C(C)C)n2C)o1 (stereo not given)	-12.2%	20.6µM*	1.7%	1.7%	-0.7%
COc1ccc(C2Nc3ccccc3-n3c(-c4ccccc4)c4c(=O)n(C)c(=O)n(C)c4c32)cc1 (stereo not given)	u	u	9.8%	-0.2%	x
SMILES	A549 tox	Nrf2 inh	IDH1 R132H inh	Nrf2 ARE act	ELG1 DNA repair
CC(=O)c1sc2nc(-c3cccs3)ccc2c1N	-3.9%	u	2.0%	12.6µM*	u
O=C(NCc1ccccc1Cl)c1ccc(CSCc2cccc(F)c2)o1	0.0%	x	14.0%	1.1%	x
Cc1cc(N2CCCC2)nc(N2C3CCC2CC(O)(c2ccc(F)cc2)C3)n1 (stereo not given)	x	x	x	x	-10.3%
COc1ccc(N2CCN(C(CNC(=O)C(=O)NCCCN(C)C)c3cccnc3)CC2)cc1 (stereo not given)	-6.3%	1.5%	32.2%	1.0%	x
FC(F)(F)c1nc2nccnc2[nH]1	x	x	0.0%	0.1%	x
CCn1c(=O)c(C(=O)CN2CCCc3ccccc32)c(N)n(Cc2ccccc2)c1=O	-3.4%	16.4µM*	-1.9%	2.0%	u
COc1ccc(-c2cc3nc(-c4ccccc4)cc(N4CCC5(CC4)OCCO5)n3n2)cc1	-6.8%	u	-3.6%	0.0%	20.6µM*
CCOC(=O)C1CCCN(c2c(C(=O)c3ccc(C)cc3)cnc3ccc(OCC)cc23)C1 (stereo not given)	u	23.1µM*	u	0.3%	x
CC(C)(C)OC(=O)NCCCCCNC(=O)c1[nH]cnc1C(=O)Nc1ccc(Cl)cc1	u	16.4µM*	-0.4%	-4.0%	20.6µM*
CCCCn1c(=NC(=O)c2c(-c3c(F)cccc3Cl)noc2C)c(C(=O)OCC)cc2c(=O)n3ccccc3nc21	0.5%	-3.9%[9.27 µM]	-7.8%	-0.2%	x
COC(=O)c1cccc(NC(=O)NC23CC4CC(CC(C4)C2)C3)c1	0.6%	13.6%	-0.9%	0.4%	u
Cc1ccc(NC(=O)c2ccc(NC(=O)C3CCCC3)cc2)c(C)c1	8.2%	1.9%	x	x	x
COc1ccc(C(=O)CSc2nc(-c3ccccn3)nc(C)c2Cl)cc1	-22.3%	u	4.8%	3.3%	16.4µM*
CCOC(=O)c1ccc(N2C(=O)C(CC(N)=O)N(CCc3ccc(OC)c(OC)c3)C2=S)cc1 (stereo not given)	2.0%	-5.9%	-13.1%	0.4%	u
COc1ccc(-c2cc(C(=O)N3CCCCCC3)c3ccccc3n2)cc1OC	x	x	-3.0%	2.9%	x
COc1cc(NS(=O)(=O)c2ccc(OC)c(C)c2C)c(OC)cc1Cl	-12.5%	20.6µM*	10.1%	-0.4%	u
COc1cc2oc(=O)cc(-c3ccc(-c4ccc(C)cc4)cc3)c2c(OC)c1OC	-0.3%	2.8%	2.9%	0.2%	-24.1%
C/C(=N\Nc1ccc(F)cc1F)c1ccccc1O	-4.9%	u	28.2%	26.6%	u
Cc1ccc(Cn2nnc3c(=O)n(CC(=O)N4CCN(c5ccccc5)CC4)cnc32)cc1	2.0%	u	0.5%	0.4%	14.6µM*
O=C(N/N=C/c1cc(Cl)ccc1O)c1ccncc1	-9.6%	-14.9%	0.0%	-0.9%	14.6µM*
